High-throughput results deposited in PubChem by National Center for Advancing Translational Sciences (NCATS).
In the library only some 19% were active in any assay of this set; here they are far more common.
AMA1 RON2 block: inhibitors of Plasmodium falciparum AMA1-RON2 interaction; Potency, µM (series often up to 58.2 µM), actives largely listed as inhibitors; AlphaScreen AMA1-biotinylated RON2 peptide binding; 360,000 tested, 0.2% active; AID 720542; further: nearly all actives have a fitted effect of over 45% in size
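AMA1 (3D7) with his tag at 25 nM final met compounds first, then biotinylated RON2 peptide at 25 nM; detection used donor plus acceptor beads, 10 µg/mL apiece, read by AlphaScreen after 30 min at room temperature.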
CHX counter: counter-screen for Shiga toxin inhibitors: cycloheximide protein synthesis inhibition. AID 2314. max response, %. cell reporter, cycloheximide protein synthesis inhibition counterscreen. 300,000 tested, 12% active; in the data active means max response mostly above about 13%, no sharp cut-off; inactive means mostly below about 14%; further: read at 38.3 µM for the half of the compounds with a filed dose
SARS PLpro yeast: inhibitors of SARS-CoV papain-like protease in yeast | S. cerevisiae expressing SARS-CoV PLpro, growth rescue | Potency, µM (highest dose often 32.9 µM), hits mostly activators | 330,000 tested, 0.19% active; calls by dose curve; further: nearly all actives have a fitted effect of over 55% in size
Shiga toxin inh: blocks Shiga toxin action in Vero cells. 290,000 tested, 9.2% active. inhibition, % at 38.7 µM. Vero cells, Shiga toxin protein synthesis inhibition reporter; in the data active means inhibition mostly above about 28%, no sharp cut-off; inactive means mostly below about 43%
Pf growth 48h: inhibits P. falciparum growth in the first generation, 48 h; AID 504832; Potency, µM (series often up to 28.7 µM), actives largely listed as inhibitors; P. falciparum luciferase growth in erythrocytes, 48 h; 310,000 tested, 5.9% active
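Compounds are pin-transferred into medium, infected erythrocytes (2% hematocrit, 0.1% parasitemia final) are added, and plates sit one parasite generation at 37 C in 5% CO2. Detection reagent is then added and luminescence measured.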
Pf growth 96h: P. falciparum growth inhibition at 96 hour, primary screen for plastid delayed-death inhibitors; 320,000 tested, 6.9% active; P. falciparum luciferase reporter growth, 96 h; Potency, µM (titrated, usually from 28.7 µM), actives largely listed as inhibitors; AID 504834
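Erythrocytes infected with luciferase-expressing P. falciparum were dispensed at 2% hematocrit and 0.05% parasitemia (final), then incubated with compounds 96 hours at 37 C in 5% CO2. Luminescence after detection reagent addition reported growth.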
Numbers stand for hits; i = inactive; ? = inconclusive; nt = no result given; [ ] = another dose, or the depositor's remark. Unless noted, the call rests on the fitted dose curve; in most records, active means well fitted curve in the direction sought with a large enough effect; inconclusive means small, poorly fitted or top-dose-only effect, or another doubt; inactive means no such curve, though single readings can be large; an effect the other way counts as inactive or inconclusive.

SMILES | AMA1 RON2 block | CHX counter | SARS PLpro yeast | Shiga toxin inh | Pf growth 48h | Pf growth 96h
COc1ccc(/C=C2/SC(=S)N(CCCC(=O)N3CCN(C)CC3)C2=O)cc1 | ? | 12 | ? | 35 | ? | i
COc1ccc(-c2noc(CN(C)C(=O)CCCN3C(=O)[C@H]4CC=CC[C@H]4C3=O)n2)cc1 | i | nt | nt | nt | nt | nt
CC1CCc2c(sc(NC(=S)NC(=O)c3ccccc3)c2C#N)C1 (configuration not stated) | i | 21 | i | 65 | i | i
O=C(O)c1cccc(-n2cc(-c3cccc(C(F)(F)F)c3)cn2)c1 | i | 54 | i | 118 | i | i
COc1ccc(C=O)cc1CN1CCCN(Cc2ccccc2F)S1(=O)=O | i | i | i | i | i | i
COc1cccc(NC(=S)N2CCN(S(C)(=O)=O)CC2)c1 | i | i | i | i | i | 4.1µM
Cc1nc(CC(=O)c2ccc(O)cc2O)cs1 | i | i | i | i | i | i
Cc1oncc1C(=O)N1CCCC(CO)(Cc2ccc(F)cc2F)C1 (configuration not stated) | i | 17.0 | i | i | i | i
Cc1cnc(NC(=O)Cc2c[nH]c3ccccc23)s1 | i | 67 | i | i | i | ?
O=C(Nc1ccc(Cl)cc1)c1ccc(-n2cccn2)c([N+](=O)[O-])c1 | i | 24 | i | i | ? | ?
Cc1ccc(S(=O)(=O)NC2c3cccc4cccc(c34)C2Sc2nc(C)cc(C)n2)cc1 (configuration not stated) | i | i | i | i | 10µM | 8.3µM
CCOC(=O)c1cnc(Nc2nc3ccccc3o2)nc1CSc1nnc(C)s1 | i | nt | nt | nt | nt | nt
Cc1noc(C)c1CSCC(=O)Nc1cc(S(=O)(=O)N2CCCCC2)ccc1OC(C)C | i | nt | i | nt | 13µM | ?
CC(=O)c1ccc(NC(=O)c2ccc(N3C(=O)c4cccnc4C3=O)cc2)cc1 | i | 22 | i | i | i | i
CCOC(=O)C(C#N)=C1CCN(Cc2ccccc2)CC1 | i | i | i | i | nt | 7.38µM
CC1CC(C)CN(C(=O)COC(=O)CCCN2C(=O)c3cccc4cccc(c34)C2=O)C1 (configuration not stated) | i | i | i | i | i | i
CCOc1ccc(NC(=O)CC2CC(C)(C)OC2=O)cc1 (configuration not stated) | i | i | i | i | i | nt
c1cc(-c2cnn3cc(-c4ccc(OCCN5CCCCC5)cc4)cnc23)ccn1 | nt | 40 | nt | 27 | nt | nt
COc1ccc(N/C=C/C(=O)c2ccc(OC)c(OC)c2)cc1 | i | 24 | i | 56 | ? | ?
Cc1cc(C(=O)N/N=C/c2ccc([N+](=O)[O-])cc2)c2ccccc2n1 | i | i | i | i | i | i
CCCc1nc(SCC(=O)Nc2cc(C)on2)c2ccccc2n1 | i | i | i | i | i | 2.1µM
O=C(CSc1nc2ncccc2[nH]1)NC1CCCC1 | i | i | i | i | i | ?
CCc1cccc2c1NC(=O)C2(O)CC(=O)c1cccs1 (configuration not stated) | i | i | i | i | i | i
CC(=O)c1cnc(Nc2cccc(C)c2)s1 | i | 48 | i | 119 | i | i
CCc1noc(C)c1C(=O)N1CCN(S(=O)(=O)c2c(C)c(C)cc(C)c2C)CC1 | i | nt | i | nt | i | i
SMILES | AMA1 RON2 block | CHX counter | SARS PLpro yeast | Shiga toxin inh | Pf growth 48h | Pf growth 96h
Cc1ccc(-c2nnn(C(C)C(=O)N3c4ccccc4CCc4ccccc43)n2)cc1 (configuration not stated) | i | i | i | i | ? | 11.7µM
CC(C)(C)c1csc(NC(=O)C2COc3ccccc3O2)n1 (configuration not stated) | i | 42 | i | 87 | i | i
O=C(N/N=C/c1cc2c(cc1Cl)OCO2)c1ccccn1 | i | nt | nt | nt | nt | nt
CCCCC[C@]12Cc3ccccc3C(O1)C1=C(CC(C)(C)CC1=O)O2 | nt | i | i[6.58 µM] | i | i[5.75 µM] | ?
O=C(COc1ccccc1F)N1CCN(S(=O)(=O)/C=C/c2ccccc2)CC1 | i | i | i | i | i | i
COCCNC(=O)c1c(NC(=O)c2ccc(Br)o2)n(Cc2ccccc2)c2nc3ccccc3nc12 | i | i | i | i | 13.1µM | ?
CCOC(=O)c1sc(-c2ccc(Cl)cc2Cl)nc1O | i | i | i | i | i | i
COc1ccc(S(=O)(=O)N2CC=C(C(=O)NC3CCCC3)CC2)cc1 | i | i | i | i | i | i
Cc1cc(=O)oc2cc(OCC(=O)NC3CC(C)(C)NC(C)(C)C3)ccc12 | i | i | i | i | i | i
CCCN1CCN(C(=O)CN2C(=O)COc3ccc(S(=O)(=O)N(CC)CC)cc32)CC1 | i | i | i | i | i | 2.94µM
COc1cccc(Cn2c(N)c(C#N)c3nc4ccccc4nc32)c1OC | i | i | i | i | ? | 10µM
COc1ccc(-c2csc(N(Cc3ccco3)C(=O)c3cccs3)n2)cc1 | i | 22 | i | 57 | ? | 6.6µM
COc1ccc(NC(=O)C/C(C)=N/NC(=O)C(=O)NC2CCCCC2)c(OC)c1 | i | i | i | i | i | ?
Cc1cccc(N2C(=O)NC(=O)/C(=C\C=C\c3ccco3)C2=O)c1 | i | 20.2 | i | i | i | i
CCOC(=O)c1cc(C)n(-c2ccccc2)c1C | ? | 50 | i | 52 | i | i
COc1ccc([N+](=O)[O-])cc1C(=O)Nc1ccc(Cc2ccncc2)cc1 | i | 13 | i | i | i | i
CCOc1cc(CN2CCN(CCc3ccccc3)C(CCO)C2)ccc1OC (configuration not stated) | i | i | i | i | ? | i
Cc1ccc2[nH]c(=O)c(C(c3nnnn3Cc3ccccc3)N3CCc4ccccc43)cc2c1 (configuration not stated) | i | i | i | i | nt | nt
COc1ccc(C2C3=C(CC(C)(C)CC3=O)Oc3ncn(CCCn4ccnc4)c(=N)c32)cc1 (configuration not stated) | i | i | i | i | 9.3µM | 5.2µM
COc1ccc(NC(=O)CNC(=O)C2CCCCC2)cc1OC | i | nt | i | nt | nt | nt
C/C(CC(=O)NCc1ccccc1)=N\NC(=O)c1cnccn1 | i | 12 | i | 40 | i | i
Cc1nc(-c2cccs2)sc1C(=O)O | i | i | i | i | i | i
COc1ccccc1NC(=S)N(Cc1ccc(C)cc1)Cc1cccnc1 | i | i | i | i | i | ?
O=C(c1ccc(Cl)c(Cl)c1)N1CCC(=O)N(C(COCc2cccc(C(F)(F)F)c2)Cc2ccccc2)CC1 (configuration not stated) | i | i | i | i | ? | 13µM
O=C(CN1CCCCCC1)Nc1cc([N+](=O)[O-])ccc1Cl | i | i | i | i | i | i
CN(CCN1CCOCC1)C(=O)c1cc(COc2ccc(F)c(F)c2)on1 | i | 34 | i | i | i | i
CCN(C(=S)NC(=O)C1CC1)c1ccccc1 | i | i | i | i | i | i
O=c1cc(CSc2nc3ccccc3[nH]2)c2ccccc2[nH]1 | i | 27.7 | i | 52.6 | nt | i
